Source: ChEMBL document CHEMBL3988442, “University of Dundee, Small-Polar-MMV Screening Library” (2021)
Hit rate of the full screen: of about 48,000 compounds, about 13,000 (27%) showed an effect of 50% or more. This is one part of the list.

These molecules were tested on Wolbachia pipientis (assay: Anti-Wolbachia Cell-Based Screen). Settings: 5 µM.
Assay type: functional
Set-up: scale not given: in the data most compounds retested in dose-response had high values

| SMILES | Percent Effect [%] |
| --- | --- |
| COc1ccccc1OCc1cc(C(=O)N2CC=CC2C(C)C)n[nH]1 (stereo unspecified) | -7.003 |
| COCCC(=O)NC(C)(C(N)=O)c1cccc(Cl)c1 (stereo unspecified) | 111.9 |
| Cc1cnn(C2CCCN(C(=O)c3cc(C4CC4)on3)C2)c1 (stereo unspecified) | 8.361 |
| O=C(C1SCCc2sccc21)N1CCCCC1 (stereo unspecified) | 1.977 |
| NC(=O)NCC(=O)N1CCC2(CC1)c1ccccc1CC2O (stereo unspecified) | -7.297 |
| CCc1ncc(CN(C)C(=O)Nc2cccnc2N2CCCC2)s1 | 10.11 |
| CN1CCc2cc(C(=O)N(C)C)c(NCC3CC3)nc2CC1.O=C(O)C(F)(F)F.O=C(O)C(F)(F)F | 92.24 |
| COC(=O)c1cnc(C(=O)N(c2ccc(OC)c(F)c2)C(C)C)cn1 | -7.917 |
| CCOc1ccc(-c2cc(=O)n3c(n2)CCCCC3)cc1 | 126.5 |
| CNC(=O)N1CCc2cc(C(=O)NCC3CC3)c(NC(C)C)nc2CC1 | 0.2326 |
| CCN(CC)S(=O)(=O)c1ccc2c(c1)N(Cc1ccncc1)C(=O)CS2 | 122 |
| Cc1ccc(CN(Cc2ncc[nH]2)C2CC(C)(C)NC(C)(C)C2)o1.O=C(O)CC(O)(CC(=O)O)C(=O)O | 124 |
| COc1ccc(CNC2CCN(c3ccccc3)C2)c(OC)c1OC (stereo unspecified) | -16.13 |
| COc1ccc([C@@H]2CN(C(=O)CCCc3cn[nH]c3)C[C@H]2N(C)C)cc1 | -10.76 |
| O=C(CCCOc1ccccc1Cl)N1CCCC(n2cncn2)C1 (stereo unspecified) | 20.25 |
| O=C(Cc1cccc(F)c1)N1CCCCC1c1ccn2ccnc2n1 (stereo unspecified) | 7.751 |
| CC(=O)N1N=C(c2cccs2)OC1C(=O)NCCc1cccc(Cl)c1 (stereo unspecified) | 135.3 |
| CN(C)CCNC(=O)c1nc2c(o1)CN(C(=O)c1cccnc1)C2.O=C(O)C(F)(F)F.O=C(O)C(F)(F)F | -13.48 |
| CC(CCc1ccc(F)c(F)c1)NS(=O)(=O)Cc1ccon1 (stereo unspecified) | 102 |
| CCc1nc2n(n1)CC(NCC(=O)Nc1nccs1)CC2 (stereo unspecified) | -6.343 |
| Cc1cccc(NC(=O)CN2C(=O)CC(C)(C)c3ccccc32)n1 | 106.1 |
| CC(C)(C)CCS(=O)(=O)NCCc1csc(N2CCCC2)n1 | -17.7 |

| SMILES | Percent Effect [%] |
| --- | --- |
| N#Cc1ccc(N2CCCN(CC(=O)N3CCC3)CC2)cc1 | 4.301 |
| CC(C)[C@@H](C)NC(=O)N1CCn2nc(C(=O)NCCN(C)C)cc2C1 | -12.94 |
| COc1ccnc(N2CCN(C(C)c3nc(C)no3)CC2)n1 (stereo unspecified) | -3.819 |
| CCCn1[nH]cc/c1=N\C(=O)CN1CCc2c(nc(C3CC3)n2C)C1 | 122.4 |
| CS(=O)(=O)N1CC[C@H]2O[C@H](C(=O)NCCc3ccncc3)CC[C@H]21.O=C(O)C(F)(F)F | -5.225 |
| CC(NCCCc1cnn(C)c1)c1ccc(Cl)s1 (stereo unspecified) | 3.726 |
| COCCN1CCc2ncc(CNc3cc(N(C)C)ncn3)n2CC1 | -5.126 |
| CC(C(=O)NCC1(c2c(F)cccc2F)CCCC1)S(C)(=O)=O (stereo unspecified) | 26.11 |
| COc1cc(C)c(NC(=O)NCCn2cccc2)cc1OC | 2.296 |
| Cl.O[C@@H]1CN(Cc2ccc(F)cc2)CC[C@H]1NCc1ccccn1 | 97.86 |
| Cc1oc2nc[nH]c(=O)c2c1C(=O)N1CCCC(n2cccn2)C1 (stereo unspecified) | -6.627 |
| O=C(CC1=CCCCC1)NCc1ccnc(OC2CCOCC2)c1 | 4.75 |
| Cc1cnn(CC2CCCN2C(=O)c2ccccc2-n2cnnn2)c1 (stereo unspecified) | 114.3 |
| Cc1c[nH]c(CN(C)C(=O)c2ccc(CSc3nnc[nH]3)o2)n1 | -3.87 |
| COCCN1CCC(CNC(=O)C2(c3cc(C)cc(C)c3)CCC2)C1 (stereo unspecified) | 8.369 |
| CN(C)c1ncc2c(O)nc(C3CCNCC3)cc2n1.Cl | 122.5 |
| Cc1nc(CN2CCCC(N(C)Cc3cnc(C)s3)C2)no1 (stereo unspecified) | 2.952 |
| Cc1noc(C)c1CNCC1COCc2c(-c3ccoc3)nnn2C1.O=C(O)C(F)(F)F (stereo unspecified) | -8.022 |
| O=C(Cn1cccn1)N1CCc2[nH]nc(-c3ccc4c(c3)OCO4)c2C1 | 1.932 |
| Cc1ccc(N2CC[C@@H]3O[C@@H](COCc4cccnc4)CC[C@@H]32)nn1.O=C(O)C(F)(F)F.O=C(O)C(F)(F)F | 4.893 |
| COc1cccc(CC(=O)N2CC[C@@H]3NC(=O)CC[C@@H]32)c1 | -6.606 |
| O=C(O)C(F)(F)F.O=C(O)C(F)(F)F.O=C(O)C(F)(F)F.c1cncc(COCc2cncc3c2CCN(Cc2ccoc2)C3)c1 | 108.7 |

| SMILES | Percent Effect [%] |
| --- | --- |
| CC(C)NC(=O)CN(C)C1CCN(c2cnc3ccccc3n2)CC1 | -13.33 |
| CN(C)CCOCc1nnc2n1CCN(c1cnccn1)CC2 | 1.736 |
| CCOc1ccc2ccccc2c1CNCC1CCS(=O)(=O)C1.Cl (stereo unspecified) | -1.499 |
| CN(C)c1nc(CNC(=O)Nc2cccc([S+](C)[O-])c2)cs1 (stereo unspecified) | 95.39 |
| Cc1cnn(CCNCC(O)COc2ccc(C#N)cc2)c1 (stereo unspecified) | -2.958 |
| Cn1cnnc1CN1CCC2(CCC(=O)N(Cc3ccccc3)C2)CC1 | -10.98 |
| O=C(CN1CCCC1c1nc(-c2ccccn2)no1)N1CCOCC1 (stereo unspecified) | -3.547 |
| c1ccc(CNC[C@H]2Cn3ccnc3CO2)cc1 | -10.94 |
| Cc1cccc2c1nc(COCC(=O)O)n2-c1ccc(N)nc1 | -5.94 |
| Cc1cnn(CC2CCCN2C(=O)c2ccc3[nH]nnc3c2)c1 (stereo unspecified) | 0.8571 |
| CS(=O)(=O)CCN1C[C@H](NC(=O)c2cnc(O)cn2)[C@@H](C2CC2)C1 | 5.128 |
| COc1cc(Br)c(CNc2ccn(CCC(N)=O)n2)cc1OC | -66.5 |
| CC(=O)N1CC[C@@H](N2CCN(C)CC2)[C@@H]1Cc1ccccc1 | -7.108 |
| CC(C)[C@@H]1CN(S(=O)(=O)Cc2ccccc2)C[C@H]1NS(=O)(=O)N(C)C | -33.69 |
| Cc1cc(NC(=O)Cn2cnc(-c3cccs3)cc2=O)sn1 | 24.65 |
| O=C(Nc1cccc(OCc2cccc(F)c2)c1)C1COCCO1 (stereo unspecified) | -8.331 |
| COCC(=O)NCc1cccc(OCCN(C)C2CCOCC2)c1 | -0.3867 |
| CC(C)(C)c1cn2nc(N3CCCC(Cn4cncn4)C3)sc2n1 (stereo unspecified) | 16.07 |
| CC(C)(C)C(O)CN1CCN(Cc2ccc(C#N)cc2)CC1 (stereo unspecified) | 1.533 |
| Cc1ccc(-c2cn(C3CCN(C(=O)[C@H]4CCCO4)CC3)nn2)cc1 | -12.17 |
| O=C(CN1CCCCC1Cn1cccn1)NC1CCOCC1 (stereo unspecified) | -17.79 |
| COc1ccc(Cl)cc1NCC(=O)NCCNc1ncccn1 | 100.4 |
